The values below come from PubChem BioAssay (NCATS).

Results filed as inconclusive are left out. Active and inactive are the calls of the source. Calls follow the shape of the dose curve; as a rule, active = well fitted inhibition curve with a large enough effect; inconclusive = small, poorly fitted or top-dose-only effect; inactive = no such curve, though single readings can be large or run the other way.
% is scaled to controls: 0 for no effect and ±100 for the full control effect.

The target of the first assay is Retinaldehyde dehydrogenase 3 (Homo sapiens) (UniProt P47895). Nature of the assay: qHTS for Inhibitors of the Aldehyde Dehydrogenase Family (ALDH1A3) Confirmatory screens (AID 2061311). Also: nearly all actives have a fitted effect of over 60% in size. Also: potency is read from the fitted curve at half-maximal effect. Conditions: ALDH inhibition qHTS; series mostly up to 46 µM; activity change, negative = inhibition: at the top concentration. A general note: In qHTS, concentration-response curves come from the screen itself.
For `CC(C)(C)OC(=O)N1CCN(c2ncc(NCc3ccc(-c4ccc(C#N)cc4)o3)cn2)CC1`, the Potency was 25.1 µM (active). Still for that read-out and setting: under `CC(C)(C)OC(=O)N1CCN(c2ccc(NCc3ccc(-c4ccc(C#N)cc4)o3)cc2)CC1` stands 15.8 µM (active); under `CC(C)(C)OC(=O)N1CCC(c2ccc(NCc3ccc(-c4ccc(C#N)cc4)o3)cc2)CC1`, 3.16 µM (active); under `CCOC(=O)C1CCN(c2ccc(NCc3ccc(-c4ccc(C#N)cc4)o3)cc2)CC1`, 7.08 µM (active).

In the case of `O=C(O)CN(CCOCCOCCN(CC(=O)O)CC(=O)O)CC(=O)O`, the “activity change, negative = inhibition” value is -4.3% (inactive). On the same count and under the same terms, under `Cc1ccc(S(=O)(=O)NC(=O)NN2CCCCCC2)cc1` stands -11.1% (inactive).

As for `COCC(=O)O[C@]1(CCN(C)CCCc2nc3ccccc3[nH]2)CCc2cc(F)ccc2[C@@H]1C(C)C`, the “activity change, negative = inhibition” value is -10.8% (inactive). Same read-out and setting: under `CCC(NC(C)C)C(O)c1ccc(O)c(O)c1` (stereo not drawn) stands -6.8% (inactive); under `CCN(CC)CCNC(=O)c1ccc(N)cc1`, -1.6% (inactive). On the same count and under the same terms, under `CC(C)NCC(O)c1ccc(O)c(O)c1` (stereo not drawn) stands 2.23% (inactive). For the compound `CC(C)(C)OC(=O)N1CCN(c2cnc(NCc3ccc(-c4ccc(C#N)cc4)o3)cn2)CC1`, the Potency was 11.3 µM (active). Take `O=C(O)/C=C/c1ccc(O)c(O)c1`: the “activity change, negative = inhibition” value was -4.07% (inactive).

Consider `N#Cc1ccc(-c2ccc(CNc3ccc(N4CCC(C#N)CC4)cc3)o2)cc1`, for which the Potency is 7.94 µM (active). Consider `CC(C)(C)OC(=O)N1CCN(c2cnc(NCc3ccc(-c4ccc(C#N)cc4)o3)nc2)CC1`, for which the Potency is 15.8 µM (active).

On to `O=C1CCc2cc(OCCCCc3nnnn3C3CCCCC3)ccc2N1`, for which the Potency is 0.631 µM (active). Same read-out and setting: then `CC(C)(C)OC(=O)N1CCN(c2ccc(NCc3ccc(-c4ccc(C#N)cc4)o3)cn2)CC1`, with 7.08 µM (active).

Another assay has the same target. Nature of the assay: qHTS for Inhibitors of the Aldehyde Dehydrogenase Family (ALDH1A3) Validation screen (AID 2061312). Also: nearly all actives have a fitted effect of over 45% in size. Conditions: ALDH1A3 enzyme inhibition qHTS validation, fluorescence; series mostly up to 84.7 µM; activity change, negative = inhibition: at the top concentration.
As to `CN(C)CC[C@@H](c1ccc(Br)cc1)c1ccccn1`, the “activity change, negative = inhibition” value is 7.37% [at 42.4 µM] (inactive). The same measure, in the same setting: then `CC(C)NC[C@H](O)c1ccc(O)c(O)c1`, with -14.8% [at 42.4 µM] (inactive); and `NC1CONC1=O` (stereo not drawn), with 21.6% [at 42.4 µM] (inactive). On the same count and under the same terms, then `CN=C(NC#N)NCCSCc1nc[nH]c1C`, with -2.23% [at 42.4 µM] (inactive). Consider `CC(=O)O[C@]1(C(C)=O)CC[C@H]2[C@@H]3C=C(Cl)C4=CC(=O)[C@@H]5C[C@@H]5[C@]4(C)[C@H]3CC[C@@]21C`, for which the Potency result is “inactive”. With `NC(N)=NCCCCN=C(N)N`, the “activity change, negative = inhibition” value was -6.69% [at 42.4 µM] (inactive). Same read-out and setting: then `CCN(CC)CCNC(=O)c1ccc(N)cc1`, with 9.52% [at 42.4 µM] (inactive). Same read-out and setting: then `C[N+](C)(C)CCO`, with 2.18% [at 42.4 µM] (inactive). For `Clc1ccc2c(c1)C(N1CCNCC1)=Nc1ccccc1O2`, the Potency entry is “inactive”. As to `CC(C)NCC(O)c1ccc(O)c(O)c1` (stereo not drawn), the “activity change, negative = inhibition” value is -25.7% [at 42.4 µM] (inactive). Take `CC(=O)[C@@]1(O)CC[C@H]2[C@@H]3CCC4=CC(=O)CC[C@]4(C)[C@H]3CC[C@@]21C`: the “activity change, negative = inhibition” value was 17.1% [at 42.4 µM] (inactive).

As for `COc1cc(OC)c(/C=C2/C(=O)Nc3ccccc32)c(OC)c1`, the “activity change, negative = inhibition” value was 10.2% [at 42.4 µM] (inactive).

As for `CC(N=C(NC#N)Nc1ccncc1)C(C)(C)C` (stereo not drawn), the “activity change, negative = inhibition” value is 23.4% [at 42.4 µM] (inactive). Consider `Cc1ccc(-c2cc(C(F)(F)F)nn2-c2ccc(S(N)(=O)=O)cc2)cc1`, for which the “activity change, negative = inhibition” value is 27.2% [at 42.4 µM] (inactive). Still for that read-out and setting: then `O=C1NCC2(CCN(CCc3ccccc3)CC2)O1`, with -22.3% [at 42.4 µM] (inactive); and `C[N+](C)(C)CCOP(=O)(O)OP(=O)([O-])OC[C@H]1O[C@@H](n2ccc(N)nc2=O)[C@H](O)[C@@H]1O`, with 5.34% [at 42.4 µM] (inactive).

Take `CC[N+](CC)(CC)CC`: the “activity change, negative = inhibition” value was 9.01% [at 42.4 µM] (inactive). The same measure, in the same setting: then `CCN(CC)CCOC(=O)C1(C2CCCCC2)CCCCC1`, with -6.34% [at 42.4 µM] (inactive); and `CC(C)c1c(C(=O)Nc2ccccc2)c(-c2ccccc2)c(-c2ccc(F)cc2)n1CC[C@@H](O)C[C@@H](O)CC(=O)O`, with 6.01% [at 42.4 µM] (inactive); and `CCN(CC)CCCC(C)Nc1ccnc2cc(Cl)ccc12` (stereo not drawn), with 9.16% [at 42.4 µM] (inactive).

Turning to `OC(CCN1CCCCC1)(c1ccccc1)C1CCCCC1` (stereo not drawn), the “activity change, negative = inhibition” value is 1.44% [at 42.4 µM] (inactive).

As to `CC(C)NCC(O)c1cc(O)cc(O)c1` (stereo not drawn), the “activity change, negative = inhibition” value is 12% [at 42.4 µM] (inactive).
